YB-1 expr inh: inhibitors of YB-1 gene expression, primary screen, cell-based, fluorescence. U2OS, qRT-PCR YB-1 vs CDIP delta delta Cp, 16 h; hits give high values; zero = DMSO, each unit about twofold. delta delta Cp (YB-1 minus CDIP) (test concentration not listed). 30,000 tested, 0.37% active;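 active means delta delta Cp rounded down to an integer at or above 3, about 3 SD of DMSO wells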;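 further: higher means less YB-1 transcript or more CDIP transcript relative to DMSO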
ROS inducer: ROS inducers in U2OS cancer cells, primary screen, cell-based, H2DCF-DA fluorescence | U2OS ROS induction | ROS induction (% of piperlongumine), % at 10 µM | 46,000 tested, 2% active; in the data active means ROS induction above about 79%, passing the limit was not always enough;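 further: 0% = DMSO vehicle median and 100% = reference compound median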
* marks the source's active call; other numbers are inactive results; · = not tested or not shown. Hits are enriched below; roughly 2.1% of the tested compounds scored in any of these assays.

SMILES	YB-1 expr inh	ROS inducer
CC(C)C1C(=O)OC2(C)CC(C)(C)NC(=S)N12 (stereo unspecified)	·	-9
CC(C)NC(=O)N(C)C[C@@H]1Oc2ccc(NC(=O)Nc3ccccc3)cc2CC(=O)N([C@H](C)CO)C[C@H]1C	-0.0034	2
NC(N)=NS(=O)(=O)c1ccc(NC(=O)c2ccco2)cc1	·	29
COc1ccccc1C(=O)Nc1ccc2nc(SCC(=O)Nc3ccc(C)cc3C)sc2c1	·	17
Cc1cc(C)c(OCC(=O)Nc2cccc(NC(=O)c3ccco3)c2)c(Br)c1	·	176*
C=CCN1C(=O)[C@]2(O[C@H](CCO)[C@@H]([Si](C)(C)c3ccc(OC)cc3)[C@@H]2C)c2cc(N3CCC3=O)ccc21	-0.096	21
O=C1N(CCS(=O)(=O)c2ccccc2)Cc2ccccc2C[C@]12N=C(c1ccc(OCCCO)cc1)O[C@@H]2c1ccccc1	0.42	99*
COC(=O)COc1ccc2c(=O)c(Oc3ccc(OC)cc3)coc2c1	·	22
CC(O)CC(=O)c1cc(O)ccc1O (stereo unspecified)	4.6*	-4
C=CC[C@]12N=C(c3ccc(OCCCO)cc3)O[C@H]1c1ccccc1CN(CCS(=O)(=O)c1ccccc1)C2=O	0.35	13
CC(C)(C)Nc1nc(Cl)nc(N(C#N)CN2C(=O)c3ccccc3S2(=O)=O)n1	·	94*
COc1ccc(CCNC(=O)Cn2ccc3ccccc3c2=O)cc1OC	·	-15
CCN(Cc1ccccc1)C(=O)Cn1ncc2c3ccccc3n(Cc3c(C)cc(C)cc3C)c2c1=O	·	9
COc1cc(OC)c(NC(=O)CN(C)S(=O)(=O)c2ccc(C)cc2)cc1Cl	·	1
CC(=O)Nc1ccccc1NC(=O)c1ccco1	·	-8
Cc1cc(/C=C2/SC(=O)N(C(C)C)C2=O)c(C)n1-c1ccncc1	9.6*	13
C/C(=C/CCC(CO)C1CCC2(C)C3CCC4C(C)(C)C(OC5OC(CO)C(O)C(O)C5O)CCC45CC35CCC12C)COC1OC(COC2OC(CO)C(O)C(O)C2O)C(O)C(O)C1O (stereo unspecified)	5.8*	-7
CC(C)CN=CC1=C(O)CC(C)(C)CC1=O	·	-11
O=C(Nc1cc(C(=O)Nc2ccccc2O)cc(C(=O)Nc2ccccc2O)c1)c1ccccc1	·	97*
C[C@@H]1CN([C@H](C)CO)C(=O)Cc2cc(NC(=O)CCCCCC(=O)Nc3ccccc3N)ccc2O[C@@H]1CN(C)Cc1ccc(Cl)c(Cl)c1	0.25	84*
C[C@H]1CN([C@@H](C)CO)C(=O)c2cc(NC(=O)Nc3cccc4ccccc34)ccc2O[C@@H]1CN(C)Cc1ccc2c(c1)OCO2	0.34	120*
COc1ccc(S(=O)(=O)Nc2ccc3c(c2)C(=O)N([C@H](C)CO)C[C@H](C)[C@H](CN(C)S(=O)(=O)c2ccc(Cl)cc2)OCCCC[C@@H](C)O3)cc1	-0.027	91*
O=C(CC(c1ccccc1)c1ccccc1)NCCN1CCOCC1	·	-15
CC(C)n1c(SCC(N)=O)nc2c(oc3ccccc32)c1=O	·	-4
CC(CC(=O)NC1CCCCCC1)CC1=NS(=O)(=O)c2ccccc2N1 (stereo unspecified)	·	-7
SMILES	YB-1 expr inh	ROS inducer
COc1ccc2c(c1)c(=O)oc1cc(O)ccc12	·	4
COc1ccc(-c2cc(C(F)(F)F)n3nc(C(=O)NCc4ccco4)cc3n2)cc1OC	·	33
N#CC1=C(N)C(C#N)(C#N)C2(C(=O)N(Cc3ccccc3)c3ccccc32)C2CCCC=C12 (stereo unspecified)	0.039	127*
Cc1noc(C)c1NC(=O)Nc1ccc2c(c1)CC(=O)N([C@@H](C)CO)C[C@H](C)[C@H](CN(C)S(=O)(=O)c1cccs1)O2	-0.18	12
N#CC1=C(N)C(C#N)(C#N)C(c2ccccc2)C2=C1CCCC2 (stereo unspecified)	0.23	50
C/C(=N\O)c1ccc(O)cc1O	·	-5
C[C@H](CO)N1C[C@H](C)[C@@H](CN(C)Cc2ccc(Oc3ccccc3)cc2)Oc2ccc(NS(=O)(=O)c3cccs3)cc2C1=O	-0.12	93*
COc1ccc(CCNC(=O)C2CCCCC2)cc1OC	-0.83	-1
COc1ccc([Si](C)(C)[C@H]2[C@H](CCO)O[C@@]3(C(=O)N(Cc4ccc(N5CCCCC5=O)cc4)c4ccccc43)[C@@H]2C)cc1	0.21	74
C[C@H](CO)N1C[C@H](C)[C@@H](CN(C)Cc2ccc3c(c2)OCO3)Oc2c(NC(=O)CCCCCC(=O)Nc3ccccc3N)cccc2C1=O	0.39	39
COc1cc2oc(-c3ccccc3)cc(=O)c2c(O)c1OC	-0.083	31

Screening data (PubChem)
